# Screens: PubChem, several laboratories
# In the library only some 2.9% were active in any assay of this set; here they are far more common.
# Hck Nef HTS: inhibitors of Nef-activated human Hck kinase, primary screen, biochemical, Z-Lyte FRET, 384-well, Hck-YEEI; Tyrosine-protein kinase HCK (Homo sapiens), P08631; Recombinant Hck-YEEI plus Nef, Z-Lyte FRET kinase assay; inhibition, % at 20 µM; 0.68% of 220,000 active; AID 463187, 2010;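 active = Hck-Nef kinase inhibition above about 50%, limit read from the data; inactive = inhibition below that limit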;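 note: 0% = DMSO with Hck plus Nef and 100% = Hck alone without Nef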
# Target sequence (P08631 whole entry, looked up): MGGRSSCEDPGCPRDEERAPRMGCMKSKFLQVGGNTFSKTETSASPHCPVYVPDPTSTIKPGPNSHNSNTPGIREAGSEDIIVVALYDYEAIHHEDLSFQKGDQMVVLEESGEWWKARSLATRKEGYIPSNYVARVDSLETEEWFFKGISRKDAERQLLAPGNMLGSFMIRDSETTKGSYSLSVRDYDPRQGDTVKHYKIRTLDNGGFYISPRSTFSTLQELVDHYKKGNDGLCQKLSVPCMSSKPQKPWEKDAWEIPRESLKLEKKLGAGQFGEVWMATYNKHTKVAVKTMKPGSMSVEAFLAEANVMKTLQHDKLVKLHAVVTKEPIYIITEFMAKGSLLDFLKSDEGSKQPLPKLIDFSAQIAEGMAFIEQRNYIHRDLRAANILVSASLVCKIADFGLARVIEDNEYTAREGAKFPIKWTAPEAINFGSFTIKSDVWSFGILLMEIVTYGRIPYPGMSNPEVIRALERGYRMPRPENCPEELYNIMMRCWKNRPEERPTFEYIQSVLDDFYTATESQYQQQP
# Mcl1-Bid inh: Mcl-1/Bid binding inhibitors, primary screen, biochemical, TR-FRET, 1536-well. Induced myeloid leukemia cell differentiation protein Mcl-1 (Homo sapiens), Q07820. TR-FRET Mcl-1/Bid-Dy647 peptide binding. inhibition, % at 21.7 µM. 0.97% of 220,000 active. AID 1021, 2008;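 active = compounds that cut the binding signal by more than half at the single screening dose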;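 note: His-tagged Mcl-1 with europium anti-His antibody binding Bid BH3 peptide; 0% = Mcl-1 plus peptide wells and 100% = peptide-only wells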
# Pf gametocyte: late stage P. falciparum gametocyte viability inhibitors, primary screen, ATP luminescence, HTS. P. falciparum stage V gametocytes, 24 h. inhibition, % at 10.9 µM. 0.065% of 150,000 active. AID 743093, 2013;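 active = inhibition above the mean plus 3 SD of compounds within the control limits, set per campaign, cut at about 38% in these data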;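 note: 0% = DMSO wells and 100% = medium only without gametocytes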
# Mcl-1 Bim block: inhibitors of Bim peptide binding to Mcl-1, primary screen, biochemical, bead-based flow cytometry, multiplex; Induced myeloid leukemia cell differentiation protein Mcl-1 (Homo sapiens), Q07820; Bim peptide-Mcl-1 binding; inhibition, % at 10 µM; 0.1% of 190,000 active; in the data active = inhibition above about 40%;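 note: 0% = no compound tracer wells and 100% = peptide blocker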
# Mcl1 Noxa PPI: Mcl-1/Noxa binding inhibitors, primary screen, biochemical, TR-FRET, 1536-well; 1.5% of 220,000 active; Induced myeloid leukemia cell differentiation protein Mcl-1 (Homo sapiens), Q07820; TR-FRET Mcl-1/Noxa peptide binding, 2 h; AID 1022, 2008; inhibition, % at 21.7 µM;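 active = compounds that cut the protein-peptide binding signal by more than 50% relative to plate controls in a single-dose test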;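 note: His-tagged Mcl-1 with rhodamine Noxa BH3 peptide and terbium anti-His antibody; 0% = Mcl-1 plus Noxa peptide wells and 100% = peptide-only wells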
# 14-3-3 Bad PPI: inhibitors of 14-3-3 zeta/Bad binding, primary screen, biochemical, TR-FRET, bovine 14-3-3 zeta; 14-3-3 protein zeta/delta (Bos taurus), P63103; TR-FRET 14-3-3zeta/Dy647-pBad peptide displacement, 1 h; inhibition, % at 21.7 µM; 0.71% of 220,000 active; AID 781, 2007;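 active = inhibition above about 70%, limit read from the data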;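 note: 0% = full 14-3-3 plus peptide FRET controls and 100% = background without 14-3-3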
# Numbers without * were called inactive; . = not tested or not shown; [ ] = remark or other dose.
SMILES,Hck Nef HTS,Mcl1-Bid inh,Pf gametocyte,Mcl-1 Bim block,Mcl1 Noxa PPI,14-3-3 Bad PPI
Cc1nc(NC(=O)c2ccc(OCC(C)C)cc2)sc1Cc1ccc2c(c1)OCO2,-11,1,.,-1,-7,-2
CCN(c1ccc(N=Cc2c(O)n(Cc3ccc(OC)cc3)c(=O)c3ccccc23)cc1)C(C)C,-58,-18,10,.,59*,-19
CC(=O)N1CCN(c2ccc(NC(=O)C(c3ccccc3)c3ccccc3)cc2)CC1,.,.,1,.,.,.
O=C1NC(=S)N/C1=C/c1ccc(-c2c(Br)cc([N+](=O)[O-])cc2Br)o1,17,98*,.,-2,86*,95*[fluorescence artefact?]
O=C(O[C@@H]1Cc2c(O)cc(O)cc2O[C@@H]1c1cc(O)c(O)c(O)c1)c1cc(O)c(O)c(O)c1,.,1,.,0,95*,69
COc1cc(/C=N/n2cc(-c3ccccc3)[nH]c2=S)cc(OC)c1O,-71,-17,-14,.,41,1
O=C(Nc1ccccc1)O/N=C/c1ccccc1Cl,1,-14,.,0,9,11
Fc1ccc(NC(=S)NCCc2ccccn2)cc1,0,-39,.,1,5,-6
COc1cc(/C=C/C(=O)OCC(=O)NCC2CCCO2)ccc1OCC#N (centres undefined),-1,-3,1,0,12,-5
CC1CCCCC12NC(=O)N(CC(=O)Nc1sc3c(c1C(N)=O)CCC3)C2=O (centres undefined),9,-61,0,-1,82*,-5
C=CCn1cc(-c2ccccc2)cc(C#N)c1=O,3,-18,.,-2,15,-3
Nc1c(S(=O)(=O)c2cccs2)c2nc3ccccc3nc2n1/N=C/c1cccc(O)c1,1,6,10,20,73*,-5
Clc1cccc2sc(N3CCCCC3)nc12,1,-7,.,0,-4,-13
O=C(NCc1nnc(SCc2ccccc2)n1-c1ccc(F)cc1)C12CC3CC(CC(C3)C1)C2,0,13,.,-6,18,-5
CCC(C)(C)n1nnnc1CN(Cc1ccco1)Cc1cc2cc3c(cc2[nH]c1=O)OCO3,3,-29,.,-1,1,.
CCOC(=O)c1c(-c2ccc(OC)cc2)nc2nonc2c1N,2,0,.,-2,-10,-2
[O-]/C(=C(\C(=S)Nc1cccc2ccccc12)[n+]1ccccc1)c1cccs1,43,-50,-1,3,24,84*
Cc1ccc(NS(=O)(=O)c2cc([N+](=O)[O-])ccc2NNC(=S)Nc2cccc(Cl)c2)c(C)c1,21,46,.,0,88*,-3
O=S(=O)(c1ccc(Cl)cc1)N1CCC(N2CCOCC2)CC1,0,29,9,1,-1,80*
CS(=O)(=O)N1CCCC(C(=O)N2CCc3ccccc3C2)C1 (centres undefined),0,-13,.,-2,-3,9
O=C(Nc1ccc([N+](=O)[O-])cc1)Nc1ccc(OC(F)F)c(Cl)c1,0,6,-5,-3,52*,3
